Measurements published in PubChem BioAssay (NCATS).
Records with an inconclusive call do not appear. Active and inactive are the calls of the source. Unless noted, calls follow the shape of the dose curve; as a rule, active = well fitted curve in the direction sought with a large enough effect; inconclusive = small, poorly fitted or top-dose-only effect, or another doubt; inactive = no such curve, though single readings can be large; an effect the other way counts as inactive or inconclusive.

Key:
[1] = target: Glucocorticoid receptor (Homo sapiens) (UniProt P04150); assay: qHTS assay for small molecule agonists of glucocorticoid receptor signaling (AID 588532; active = well fitted curve in the direction sought with a large enough effect in the signal ratio, with a control signal flat; the % refers to the signal ratio;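 also: 100% = dexamethasone at 0.1 µM and 0% = DMSO only wells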); conditions: HeLa MMTV-bla, beta-lactamase ratio, agonist, 18 h; activation: stronger effect = higher value, percent of dexamethasone control, DMSO zero
Glucocorticoid receptor (Homo sapiens), sequence (P04150 whole entry, looked up): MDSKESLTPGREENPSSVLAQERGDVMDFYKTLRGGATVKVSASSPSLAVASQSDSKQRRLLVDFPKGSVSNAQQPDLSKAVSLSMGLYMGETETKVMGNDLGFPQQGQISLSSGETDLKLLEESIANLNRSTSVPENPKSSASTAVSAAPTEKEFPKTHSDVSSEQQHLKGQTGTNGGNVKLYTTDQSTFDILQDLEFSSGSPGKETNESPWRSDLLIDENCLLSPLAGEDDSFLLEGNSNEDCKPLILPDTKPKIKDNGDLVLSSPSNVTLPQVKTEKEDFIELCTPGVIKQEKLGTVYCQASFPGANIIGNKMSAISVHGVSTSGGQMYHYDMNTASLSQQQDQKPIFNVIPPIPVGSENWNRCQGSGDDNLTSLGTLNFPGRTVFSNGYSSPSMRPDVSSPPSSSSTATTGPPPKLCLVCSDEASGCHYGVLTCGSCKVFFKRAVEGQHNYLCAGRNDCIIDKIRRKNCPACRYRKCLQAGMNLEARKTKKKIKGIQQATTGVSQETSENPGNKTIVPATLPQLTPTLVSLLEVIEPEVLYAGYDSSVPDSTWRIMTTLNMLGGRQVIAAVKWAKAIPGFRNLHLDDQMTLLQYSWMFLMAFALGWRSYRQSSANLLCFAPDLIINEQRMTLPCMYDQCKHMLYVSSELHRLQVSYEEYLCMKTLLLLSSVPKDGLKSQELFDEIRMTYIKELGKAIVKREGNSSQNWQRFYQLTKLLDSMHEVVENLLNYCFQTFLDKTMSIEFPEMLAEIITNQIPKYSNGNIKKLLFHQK
How it was run: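 Stimulation of a glucocorticoid response element-driven beta-lactamase gene was measured in HeLa cells. Responses were scaled between DMSO basal and 0.1 uM dexamethasone, then fitted for half-maximal stimulation.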

[2] = target: Vitamin D3 receptor (Homo sapiens) (UniProt P11473); assay: qHTS assay for small molecule agonists of vitamin D receptor signaling (AID 588543; calls by dose curve;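 also: 0% = DMSO basal and 100% = reference agonist control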)
Vitamin D3 receptor (Homo sapiens), sequence (P11473 whole entry, looked up): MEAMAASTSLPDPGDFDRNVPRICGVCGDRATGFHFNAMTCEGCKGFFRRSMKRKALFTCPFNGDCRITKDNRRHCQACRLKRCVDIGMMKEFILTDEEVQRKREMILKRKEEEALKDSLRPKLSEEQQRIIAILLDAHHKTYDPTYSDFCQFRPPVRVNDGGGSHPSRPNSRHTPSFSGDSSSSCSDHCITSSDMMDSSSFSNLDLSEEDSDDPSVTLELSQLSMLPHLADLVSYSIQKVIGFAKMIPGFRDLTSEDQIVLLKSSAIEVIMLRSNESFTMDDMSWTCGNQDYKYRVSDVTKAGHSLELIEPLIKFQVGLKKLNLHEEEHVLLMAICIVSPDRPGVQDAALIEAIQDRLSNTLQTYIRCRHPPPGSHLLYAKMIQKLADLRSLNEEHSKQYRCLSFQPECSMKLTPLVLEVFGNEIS
How it was run: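 Agonist-mode beta-lactamase reporter: HEK293T VDR-UAS-bla cells in charcoal-stripped 2% FBS, compound series 16 h 37 C, CCF4 2 h RT. EC50 from Hill fit, scaled against DMSO and 50 nM calcitriol control.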

[3] = qHTS assay for small molecule agonists of retinoid X receptor alpha signaling (AID 588544; calls by dose curve;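 as to activation: 0% = DMSO basal wells and 100% = reference agonist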); conditions: HEK293T RXRa-UAS-bla, beta-lactamase reporter, 18 h; 530 nm emission
[4] = target: Retinoic acid receptor RXR-alpha (Homo sapiens) (UniProt P19793); assay: as above
Retinoic acid receptor RXR-alpha (Homo sapiens), sequence (P19793 whole entry, looked up): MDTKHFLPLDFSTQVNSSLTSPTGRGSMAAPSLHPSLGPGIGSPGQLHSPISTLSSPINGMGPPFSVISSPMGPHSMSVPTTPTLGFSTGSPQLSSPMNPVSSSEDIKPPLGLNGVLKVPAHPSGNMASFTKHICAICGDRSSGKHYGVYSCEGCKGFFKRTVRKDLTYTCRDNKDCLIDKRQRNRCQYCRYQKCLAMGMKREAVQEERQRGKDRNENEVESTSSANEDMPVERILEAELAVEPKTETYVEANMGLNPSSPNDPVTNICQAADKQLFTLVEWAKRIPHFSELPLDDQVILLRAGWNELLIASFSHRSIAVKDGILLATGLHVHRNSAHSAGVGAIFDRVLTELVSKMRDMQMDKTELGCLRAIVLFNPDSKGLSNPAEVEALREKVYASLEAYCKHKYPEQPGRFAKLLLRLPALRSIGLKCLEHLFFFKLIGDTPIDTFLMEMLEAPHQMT

[5] = target: Thyroid hormone receptor beta (Homo sapiens) (UniProt P10828); assay: qHTS assay for small molecule agonists of thyroid hormone receptor beta signaling (AID 588545; calls by dose curve)
Thyroid hormone receptor beta (Homo sapiens), sequence (P10828 whole entry, looked up): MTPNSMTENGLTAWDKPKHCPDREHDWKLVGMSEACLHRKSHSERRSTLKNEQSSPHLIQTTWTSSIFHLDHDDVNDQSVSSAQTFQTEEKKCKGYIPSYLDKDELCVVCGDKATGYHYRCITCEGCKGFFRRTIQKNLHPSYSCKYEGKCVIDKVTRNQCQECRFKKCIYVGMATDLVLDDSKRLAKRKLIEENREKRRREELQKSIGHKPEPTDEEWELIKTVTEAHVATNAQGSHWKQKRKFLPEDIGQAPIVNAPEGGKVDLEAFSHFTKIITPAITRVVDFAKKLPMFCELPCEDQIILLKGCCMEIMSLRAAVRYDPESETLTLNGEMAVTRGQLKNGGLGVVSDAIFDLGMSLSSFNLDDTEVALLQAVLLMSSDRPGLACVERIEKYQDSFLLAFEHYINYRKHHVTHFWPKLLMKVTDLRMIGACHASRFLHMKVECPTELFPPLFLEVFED
How it was run: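 Agonist activity was read as beta-lactamase CCF4 fluorescence (405 ex, 460/530 em), scaled between DMSO (0%) and 10 nM T3 (100%), then Hill-fitted for EC50 and efficacy. HEK 293 TR-UAS-bla cells in 2% charcoal/dextran FBS medium were exposed 18 h at 37 C.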

[6] = target: Thyroid hormone receptor beta (Homo sapiens) (UniProt P10828); assay: qHTS assay for small molecule antagonists of thyroid hormone receptor beta signaling (AID 588547; active = well fitted inhibition curve with a large enough effect in the signal ratio, with a control signal flat, not every such curve was filed as active; the % refers to the signal ratio;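 also: cells stimulated with 0.4 nM T3 agonist during compound exposure; series mostly up to about 77 µM; % is scaled to controls: 0 for no effect and ±100 for the full control effect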); conditions: TR-UAS-bla HEK293, beta-lactamase ratio, antagonist mode, 18 h
How it was run: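 TR-UAS-bla GripTite HEK293 cells in 2% charcoal/dextran FBS medium were preincubated 4 h at 37 C, given compound (0.59 nM to 92 uM) plus 0.4 nM T3 (final) for 18 h, then CCF4 for 2 h at RT; Hill fit gave IC50.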

[7] = qHTS assay for environmental chemicals that activate the Aryl hydrocarbon Receptor (AhR) signaling pathway (AID 651777); conditions: 1A2-DRE human hepatoma cells, luciferase, 24 h; activation: stronger effect = higher value; also: % of control where 0% means no effect; nearly all actives have a fitted effect of over 15% in size
How it was run: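 Human hepatoma 1A2-DRE cells stably carrying a DRE/CYP1A2 promoter–luciferase reporter, 1,200 cells/well, exposed to compound 24 hr at 37 C. Luciferase read by One-Glo luminescence after 30 min at room temperature; increased signal marks AhR activation.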

[8] = target: Peroxisome proliferator-activated receptor alpha (Homo sapiens) (UniProt Q07869); assay: qHTS assay for small molecule agonists of the peroxisome proliferator-activated receptor alpha (PPARalpha) signaling pathway (AID 651778); conditions: PathHunter PPARalpha complementation, chemiluminescence, 6 h; max response: stronger effect = higher value; also: potency is read from the fitted curve at half-maximal effect; as to max response: % of control where 0% means no effect
Peroxisome proliferator-activated receptor alpha (Homo sapiens), sequence (Q07869 whole entry, looked up): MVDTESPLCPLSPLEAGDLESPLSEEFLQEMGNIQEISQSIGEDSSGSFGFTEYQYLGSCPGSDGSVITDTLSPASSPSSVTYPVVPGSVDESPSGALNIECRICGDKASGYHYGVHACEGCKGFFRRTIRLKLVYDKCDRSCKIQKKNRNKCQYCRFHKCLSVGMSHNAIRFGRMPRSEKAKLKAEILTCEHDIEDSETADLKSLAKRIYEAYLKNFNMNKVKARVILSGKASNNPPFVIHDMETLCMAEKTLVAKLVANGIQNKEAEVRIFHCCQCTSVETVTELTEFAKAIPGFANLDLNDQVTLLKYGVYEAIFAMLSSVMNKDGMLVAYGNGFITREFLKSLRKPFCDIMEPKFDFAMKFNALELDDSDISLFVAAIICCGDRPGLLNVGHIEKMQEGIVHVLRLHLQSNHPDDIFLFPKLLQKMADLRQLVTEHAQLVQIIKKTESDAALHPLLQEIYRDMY
How it was run: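 Cells plated at 2,000/well and held overnight at 37 C, 5% CO2, then compound added by pin tool for 6 hr; after PathHunter detection reagent and 60 min at room temperature, chemiluminescence from enzyme complementation was read.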

[9] = qHTS assay for small molecule agonists of the antioxidant response element (ARE) signaling pathway measured by Nrf2-dependant transcriptional activity - cell viability counter screen (AID 720653; active = well fitted curve in the direction sought with a large enough effect in the repeat runs; an effect the other way counts as inactive or inconclusive; also: % is scaled to controls: 0 for no effect and ±100 for the full control effect); conditions: ARE-bla HepG2 viability, CellTiter-Glo ATP luminescence, 16 h; max response: stronger effect = lower value
How it was run: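 ARE-bla HepG2 cells (2,000/well) rested 5 hrs at 37C/5% CO2, then exposed to compounds in DMSO for 16 hrs. Viability was read in the same wells as intracellular ATP by luminescence, 30 min at room temperature after reagent addition.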

[10] = qHTS assay for cell viability of HEK293 cells (AID 743288); conditions: ATP luminescence (CellTiter-Glo), 18 h; max response: stronger effect = lower value; also: nearly all actives have a fitted effect of over 50% in size; also: potency is read from the fitted curve at half-maximal effect; as to max response: % is scaled to controls: 0 for no effect and ±100 for the full control effect
How it was run: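 Total intracellular ATP, measured with a luciferase-coupled reagent, indicates the number of viable HEK293 cells. Exposure to test chemicals lasts 18 h at 37 C in 1,536-well format at 2,000 cells/well.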

[11] = qHTS assay for cell viability of the p53RE-bla HCT-116 cell line (AID 743292); also: % is scaled to controls: 0 for no effect and ±100 for the full control effect; nearly all actives have a fitted effect of over 55% in size
How it was run: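 CellSensor p53RE-bla HCT-116 cells (4,000/well) pre-incubated 5 h at 37 C, then exposed to compounds in DMSO for 16 h at 37 C. Viability read as ATP content by CellTiter-Glo luminescence after 30 min at room temperature.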

[12] = target: Nuclear receptor subfamily 1 group I member 2 (Rattus norvegicus) (UniProt Q9R1A7); assay: qHTS assay for small molecule activators of the rat pregnane X receptor (rPXR) signaling pathway (AID 651751; call rule not given here; also: 0% is about no effect); conditions: rPXR reporter cells, luciferase (One-Glo), 24 h
Nuclear receptor subfamily 1 group I member 2 (Rattus norvegicus), sequence (Q9R1A7 whole entry, looked up): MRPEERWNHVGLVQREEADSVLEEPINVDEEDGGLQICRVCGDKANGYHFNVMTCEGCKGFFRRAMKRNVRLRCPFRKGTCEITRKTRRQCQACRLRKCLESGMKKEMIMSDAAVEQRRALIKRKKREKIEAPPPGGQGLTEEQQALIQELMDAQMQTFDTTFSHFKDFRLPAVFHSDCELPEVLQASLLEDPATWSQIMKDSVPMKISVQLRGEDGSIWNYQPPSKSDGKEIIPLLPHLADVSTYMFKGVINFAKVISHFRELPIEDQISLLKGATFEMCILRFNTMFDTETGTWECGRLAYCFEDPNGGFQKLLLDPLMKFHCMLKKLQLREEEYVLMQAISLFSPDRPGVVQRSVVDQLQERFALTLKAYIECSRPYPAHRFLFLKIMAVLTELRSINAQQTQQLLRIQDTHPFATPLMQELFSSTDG

[13] = target: Estrogen receptor (Homo sapiens) (UniProt P03372); assay: qHTS assay for small molecule agonists of estrogen receptor alpha signaling (AID 588514; calls by dose curve;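 also: 0% = vehicle only and 100% = reference agonist; nearly all actives have a fitted effect of over 70% in size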)
Estrogen receptor (Homo sapiens), sequence (P03372 whole entry, looked up): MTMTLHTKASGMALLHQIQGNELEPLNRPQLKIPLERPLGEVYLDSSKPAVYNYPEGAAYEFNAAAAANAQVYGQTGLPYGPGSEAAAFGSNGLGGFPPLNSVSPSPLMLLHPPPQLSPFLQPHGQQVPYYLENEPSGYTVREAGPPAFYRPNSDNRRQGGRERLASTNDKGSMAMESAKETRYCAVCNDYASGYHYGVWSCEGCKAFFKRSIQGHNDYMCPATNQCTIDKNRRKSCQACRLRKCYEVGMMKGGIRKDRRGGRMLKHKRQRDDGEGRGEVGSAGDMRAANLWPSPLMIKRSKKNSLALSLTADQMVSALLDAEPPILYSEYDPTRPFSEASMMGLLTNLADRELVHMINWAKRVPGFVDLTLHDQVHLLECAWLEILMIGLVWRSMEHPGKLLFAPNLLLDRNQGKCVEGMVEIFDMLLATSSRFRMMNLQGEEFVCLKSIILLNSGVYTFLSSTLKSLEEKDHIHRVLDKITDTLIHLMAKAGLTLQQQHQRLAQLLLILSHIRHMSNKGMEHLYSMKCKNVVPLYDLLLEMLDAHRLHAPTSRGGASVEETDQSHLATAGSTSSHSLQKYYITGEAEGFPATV
How it was run: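 ER-alpha-UAS-bla GripTite HEK293 cells, 5000/well in 2% charcoal/dextran-stripped FBS medium, treated with compound titrations 18 h at 37 C. CCF4 beta-lactamase read by fluorescence after 2 h RT; normalised to 20 nM 17-beta-estradiol (100%) and DMSO (0%), Hill fit for EC50 and efficacy.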

[14] = target: Peroxisome proliferator-activated receptor delta (Homo sapiens) (UniProt Q03181); assay: qHTS assay for small molecule agonists of peroxisome proliferator-activated receptor delta signaling (AID 588534; calls by dose curve;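 also: 0% = DMSO basal wells and 100% = positive control agonist at 10 µM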)
Peroxisome proliferator-activated receptor delta (Homo sapiens), sequence (Q03181 whole entry, looked up): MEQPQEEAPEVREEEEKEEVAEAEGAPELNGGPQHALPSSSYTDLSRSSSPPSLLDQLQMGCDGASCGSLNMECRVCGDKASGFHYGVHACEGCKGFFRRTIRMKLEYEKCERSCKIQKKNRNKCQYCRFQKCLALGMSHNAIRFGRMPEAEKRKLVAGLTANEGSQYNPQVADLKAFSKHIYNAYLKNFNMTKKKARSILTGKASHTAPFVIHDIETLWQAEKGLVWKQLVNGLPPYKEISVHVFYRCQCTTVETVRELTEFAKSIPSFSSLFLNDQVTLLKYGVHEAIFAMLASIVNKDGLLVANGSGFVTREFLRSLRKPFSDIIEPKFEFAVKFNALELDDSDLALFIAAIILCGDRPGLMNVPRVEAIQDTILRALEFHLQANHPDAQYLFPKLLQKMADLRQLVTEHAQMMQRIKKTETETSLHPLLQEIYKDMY
How it was run: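 Cells carrying a PPAR-delta beta-lactamase reporter were treated with compounds for 18 h at 37 °C in agonist mode. CCF4 fluorescence was read after 2 h; EC50 and efficacy from Hill fits.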

[15] = qHTS assay for small molecule antagonists of retinoid X receptor alpha signaling (AID 588546; active = well fitted inhibition curve with a large enough effect in the signal ratio, with a control signal flat, not every such curve was filed as active; the % refers to the signal ratio;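 also: cells stimulated with 9-cis-retinoic acid as agonist; % is scaled to controls: 0 for no effect and ±100 for the full control effect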); conditions: HEK293T RXRa-UAS-bla, beta-lactamase ratio, antagonist mode; measured here: W530 green channel, cytotoxicity proxy
How it was run: (§1)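 Beta-lactamase reporter inhibition, read as CCF4 fluorescence ratio (ex 405, em 460/530 nm) after 2 h at RT. HEK293T UAS-bla cells, 2500/well, were stimulated with 9-cis-RA at 500 or 100 nM final alongside test compound for 18 h at 37 C.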

[16] = target: Retinoic acid receptor RXR-alpha (Homo sapiens) (UniProt P19793); assay: as above; conditions: HEK293T RXRa-UAS-bla, beta-lactamase ratio, antagonist mode
How it was run: as §1

[17] = qHTS assay for small molecule agonists of the antioxidant response element (ARE) signaling pathway measured by Nrf2-dependant transcriptional activity (AID 720636; active = well fitted curve in the direction sought with a large enough effect in the repeat runs; an effect the other way counts as inactive or inconclusive; also: potency is read from the fitted curve at half-maximal effect; as to activation: % of control where 0% means no effect)
How it was run: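 ARE-luc HepG2 cells carrying an Nrf2-responsive luciferase reporter, in medium with 1% dialyzed FBS, exposed to compound for 16 hr at 37 C, 5% CO2. Luminescence read 30 min after ONE-Glo addition.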

[18] = target: Peroxisome proliferator-activated receptor gamma (Homo sapiens) (UniProt P37231); assay: qHTS assay for small molecule agonists of peroxisome proliferator-activated receptor gamma signaling (AID 588536; active = well fitted curve in the direction sought with a large enough effect in the signal ratio, with a control signal flat, not every such curve was filed as active; the % refers to the signal ratio;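 also: 0% = DMSO basal wells and 100% = rosiglitazone at 2 µM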)
Peroxisome proliferator-activated receptor gamma (Homo sapiens), sequence (P37231 whole entry, looked up): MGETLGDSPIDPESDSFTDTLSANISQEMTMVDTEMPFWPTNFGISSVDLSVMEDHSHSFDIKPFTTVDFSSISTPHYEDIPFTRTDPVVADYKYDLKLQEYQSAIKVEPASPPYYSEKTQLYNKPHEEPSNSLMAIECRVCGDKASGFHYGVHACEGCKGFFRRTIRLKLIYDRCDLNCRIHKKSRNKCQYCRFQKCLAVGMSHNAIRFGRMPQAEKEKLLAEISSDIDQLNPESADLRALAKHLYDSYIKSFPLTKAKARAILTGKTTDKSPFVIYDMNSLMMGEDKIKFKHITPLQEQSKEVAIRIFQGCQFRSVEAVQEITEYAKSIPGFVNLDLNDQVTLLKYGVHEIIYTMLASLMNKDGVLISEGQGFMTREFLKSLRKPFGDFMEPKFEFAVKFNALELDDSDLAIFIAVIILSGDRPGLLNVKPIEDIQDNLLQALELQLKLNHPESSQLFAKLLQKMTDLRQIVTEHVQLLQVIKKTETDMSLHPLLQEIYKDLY
How it was run: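 Ratiometric blue/green fluorescence (405 nm excitation; 460 and 530 nm emission) from CCF4-loaded HEK293 reporter cells serves as signal. Exposure to test compounds lasts 16 h at 37 C in medium containing 1% charcoal/dextran-treated serum.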

[19] = qHTS assay for small molecule activators of the p53 signaling pathway (AID 651743; active = well fitted activation curve with a large enough effect in the signal ratio, not every such curve was filed as active; the % refers to the signal ratio; also: series mostly up to about 92 µM; % of control where 0% means no effect); conditions: HCT-116 p53RE-bla, beta-lactamase FRET ratio, 16 h; activation: stronger effect = higher value
How it was run: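 Cell-based beta-lactamase reporter (p53 response elements, HCT-116 background). After a 5-hour preincubation, cells received compound for 16 hours at 37 C; substrate development ran 2 hours at room temperature.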

[20] = target: Glucocorticoid receptor (Homo sapiens) (UniProt P04150); assay: qHTS assay for small molecule antagonists of glucocorticoid receptor signaling (AID 588533; active = well fitted inhibition curve with a large enough effect in the signal ratio, with a control signal flat, not every such curve was filed as active; the % refers to the signal ratio;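 also: cells stimulated with 2 nM dexamethasone as agonist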; also: potency is read from the fitted curve at half-maximal effect)
How it was run: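 Antagonist-mode qHTS: compound titrations added to GRE-bla HeLa cells, then dexamethasone 2 nM final; 18 h, 37 C. CCF4 FRET fluorescence normalized to dexamethasone and DMSO; IC50 from Hill fit.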

O=[N+]([O-])c1ccc2ccc3cccc4ccc1c2c34
inactive: activation [1] -22% | outcome [2] | Potency [4] | Potency [5] | activity change % (negative = inhibition) [6] -20.5% | activation [7] 2.13% | max response [8] -0.269% | max response [9] -9.82% | max response [10] -25% | Potency [11] | max response [12] 3%
19.4%: max response [3]

CCOP(=S)(OCC)Oc1ccc(S(C)=O)cc1 (configuration not stated)
inactive: Potency [13] | outcome [14] | outcome [2] | Potency [4] | Potency [5] | max response [16] -34.4% | activity change % (negative = inhibition) [6] -4.14% | activation [7] 14.8% | max response [8] -1.54% | Potency [17] | max response [9] 6.57% | Potency [11] | max response [12] 7.38%
-3.81%: max response [15]
-0.202%: max response [3]

O=C(NC(=O)c1c(F)cccc1F)Nc1cc(Cl)c(OC(F)(F)C(F)F)c(Cl)c1
-11.9%: max response [15]
inactive: activation [1] 12.6% | outcome [14] | Potency [18] | Potency [4] | Potency [5] | max response [16] 21.4% | activity change % (negative = inhibition) [6] -14.9% | activation [7] 0.0082% | max response [8] -1.91% | Potency [17] | max response [9] -11.1% | Potency [11] | max response [12] -0.359%
5.34%: max response [3]

COC(=O)N(C(=O)N1COC2(C(=O)OC)Cc3cc(Cl)ccc3C2=N1)c1ccc(OC(F)(F)F)cc1 (configuration not stated)
inactive: Potency [13] | activation [1] 17.1% | outcome [2] | activation [19] -1.52% | activation [7] 2.68% | max response [8] -1.75% | Potency [17] | max response [9] -4.11% | max response [10] -21.9% | Potency [11]

CC1(C)[C@H](C(=O)O[C@H](C#N)c2cccc(Oc3ccccc3)c2)[C@@H]1C=C(Br)Br
inactive: outcome [14] | Potency [4] | Potency [5] | activation [7] -1.98% | max response [8] -0.333% | Potency [17] | max response [9] -10.6% | max response [10] -19% | Potency [11]
-14.7%: max response [3]

CCNc1nc(NC(C)C)nc(SC)n1
-15.6%: max response [15]
-4.47%: max response [3]
inactive: outcome [14] | Potency [18] | outcome [2] | Potency [4] | Potency [5] | max response [16] -29% | activity change % (negative = inhibition) [6] 5.24% | activation [7] 0.555% | max response [8] -2.07% | Potency [17] | max response [9] 4.35% | max response [10] -10.8% | max response [12] -3.53%

CCC(C)(C)c1cc(-n2nc3ccccc3n2)c(O)c(C(C)(C)CC)c1
inactive: activation [1] 2.15% | Potency [20] | outcome [14] | outcome [2] | Potency [4] | Potency [5] | max response [16] 11.8% | activity change % (negative = inhibition) [6] 12% | activation [7] 0.0202% | max response [8] 0.0334% | max response [9] -12.9% | max response [10] -9.99% | max response [12] -0.463%
-14%: max response [15]
-3.41%: max response [3]

N#Cc1cc(I)c(O)c(I)c1
19.3%: max response [3]
inactive: outcome [14] | outcome [2] | Potency [4] | Potency [5] | max response [16] -13.5% | activation [7] -1.69% | Potency [17] | max response [9] -6.44% | max response [10] -4.72% | Potency [11] | max response [12] -7.71%
0.0011%: max response [15]
active: Potency [8] 15.8 µM

ClCc1ccccc1Cl
-22.8%: max response [3]
-6.52%: max response [15]
inactive: activation [1] -3.29% | Potency [20] | Potency [18] | outcome [2] | Potency [4] | Potency [5] | max response [16] 0.106% | activity change % (negative = inhibition) [6] -5.68% | activation [7] 0.685% | max response [8] 1.31% | Potency [17] | max response [9] -2.98% | max response [10] -1.39% | Potency [11] | max response [12] -0.702%

O=CNC(N1CCN(C(NC=O)C(Cl)(Cl)Cl)CC1)C(Cl)(Cl)Cl (configuration not stated)
inactive: activation [1] -2.65% | Potency [20] | outcome [14] | Potency [18] | outcome [2] | Potency [4] | Potency [5] | activity change % (negative = inhibition) [6] -18.1% | activation [19] -7.11% | activation [7] 0.502% | max response [8] -1.75% | max response [9] -22.2% | max response [10] -20.2% | Potency [11]
-14.2%: max response [3]

CC1(C)CON(Cc2ccccc2Cl)C1=O
-9.42%: max response [15]
inactive: Potency [13] | outcome [14] | Potency [18] | Potency [4] | Potency [5] | activity change % (negative = inhibition) [6] 0.368% | activation [19] -1.76% | activation [7] 5.31% | max response [8] 0.0347% | max response [9] -9.67% | max response [10] -8.49% | Potency [11] | max response [12] 13.2%
5.44%: max response [3]

CCOP(=S)(OCC)SC(CCl)N1C(=O)c2ccccc2C1=O (configuration not stated)
3.14%: max response [15]
inactive: outcome [14] | outcome [2] | Potency [5] | max response [16] 7.55% | activity change % (negative = inhibition) [6] 7.21% | activation [19] -5.87% | activation [7] 0.999% | max response [8] -0.704% | max response [9] -13.6% | max response [10] -5.75% | Potency [11]

C=CC(=O)OCC(CC)(COC(=O)C=C)COC(=O)C=C
23.9%: max response [15]
inactive: activation [1] -13.7% | outcome [14] | outcome [2] | activation [7] 9.7% | max response [8] -1.24% | max response [9] -3.3% | Potency [11] | max response [12] -14.4%
active: Potency [20] 44.7 µM | Potency [17] 61.1 µM | Potency [10] 50.1 µM
